According to PubChem BioAssay (Tox21):
Inconclusive results are not listed. The source made the active and inactive calls. The call rests on the fitted dose curve; in most records, active means well fitted cell-killing curve with a large enough effect in the repeat runs; inconclusive means weak or mixed curves, or effect the other way; inactive means no such curve, though single readings can be large or run the other way.

assay: qHTS assay to identify small molecule agonists of the farnesoid-X-receptor (FXR) signaling pathway - cell viability counter screen (AID 743218); settings: FXR-bla HEK293T viability, CellTiter-Glo luminescence, 16 h; series mostly up to 62.6 µM; viability change, negative = cytotoxic: at the top concentration; further: nearly all actives have a fitted effect of over 45% in size
Source text: U.S. Tox21 Program National Center for Advancing Translational Sciences [NCATS] NIH Chemical Genomics Center [NCGC] U.S. Environmental Protection Agency [EPA] National Institutes of Environmental Health Sciences [NIEHS] National Toxicology Program [NTP] U.S. Food and Drug Administration [FDA] Tox21 Assay Overview: The farnesoid-X-receptor (FXR), a nuclear hormone receptor, is highly expressed in liver, intestine, kidney and adrenal cortex. Natural ligands of FXR are the bile acids (Cholic acid, Chenodeoxy cholic acid etc). FXR is an important regulator of diverse metabolic pathways, including the bile acid homeostasis, lipid and glucose metabolisms. FXR regulates the expression of target genes by binding either as a monomer or as a heterodimer with the retinoid X receptor (RXR). Numerous studies have reported that FXR exerts protective function during cholestasis, diabetes, liver regeneration, and cancer. To identify compounds that activate FXR signaling, GeneBLAzer FXR-UAS-bla HEK 293T cell line (Invitrogen, Carlsbad, CA) containing a beta-lactamase reporter gene under the control of a UAS response element was used to screen the Tox21 10K compound library. The cytotoxicity of the Tox21 compound library against the FXR-bla cell line was tested in parallel by measuring the cell viability using CellTiter-Glo assay in the same wells.
Tox21 Assay Protocol Summary: FXR-bla cells were dispensed at 5000 cells/5uL/well in 1536-well black wall/clear bottom plates using a Multidrop Combi (Thermo Fisher Scientific, Waltham, MA) dispenser. After the assay plates were incubated at 37 C and 5% CO2 for 5 h, 23 nL of compounds dissolved in DMSO, positive controls or DMSO only was transferred to the assay plate by a Pintool station (Kalypsys, San Diego, CA). The assay plates were incubated at 37C for 16 h. After 1 uL of LiveBLAzerTM B/G FRET substrate was added using a Bioraptr Flying Reagent Dispenser (FRD) workstation (Beckman Coulter, Indianapolis, IN), the plates were incubated at room temperature for 2 h, and fluorescence intensity was measured by an Envision plate reader (PerkinElmer, Shelton, CT). For cell viability readout that measures cytotoxicity, 4uL/well of CellTiter-Glo reagent was added into the assay plates using a Bioraptr FRD. After 30 min incubation at room temperature, the luminescence intensity in the plates was measured using a ViewLux plate reader (PerkinElmer).
On the % scale 0 is the no-effect control and ±100 the full control effect.

Row | SMILES | viability change, negative = cytotoxic
1 | CC(C)(CO)C(O)C(=O)NCCCO (stereo not given) | 0.777% (inactive)
2 | CCCc1ccc(O)cc1 | -5.56% (inactive)
3 | O=C(Cn1ccnc1[N+](=O)[O-])NCc1ccccc1 | 4.91% (inactive)
4 | NCC1(Cc2noc(=O)[nH]2)CCCCC1 | 14.1% (inactive)
5 | Cn1c(=O)c2[nH]c(Br)nc2n(C)c1=O | 3.61% (inactive)
6 | CCN(CC)CCN | 15.9% (inactive)
7 | O=C(O)CNC(=O)CNC(=O)CNC(=O)CSC(=O)c1ccccc1 | 16.1% (inactive)
8 | CC1(C)CC(OC(=O)CCCCCCCCC(=O)OC2CC(C)(C)NC(C)(C)C2)CC(C)(C)N1 | -19.1% [at 29.1 µM] (inactive)
9 | O=[N+]([O-])c1c(Cl)cc(Cl)cc1Cl | 23.3% (inactive)
10 | N#CCC(=O)NN | 1.18% (inactive)
11 | CCCCCCCCCOC(=O)c1ccccc1C(=O)OCCCCCCCCC | 2.89% (inactive)
12 | Cc1ccnc(N)c1 | -4.14% (inactive)
13 | CCCCCCCCCCCCCCC(=O)NC(CO)CCCCCCCCCCCCCC (stereo not given) | 0% [at 81.1 µM] (inactive)
14 | COc1c2occc2c(OC)c2c(=O)cc(C)oc12 | -8.51% (inactive)
15 | CC(=O)CC(=O)Nc1ccc(C)cc1C | -1.55% (inactive)
16 | C#CCN[C@@H]1CCc2ccccc21 | 2.54% (inactive)
17 | Cc1ccccc1C(N)=O | 4.72% (inactive)
18 | C=CCN1C[C@H](C(=O)N(CCCN(C)C)C(=O)NCC)C[C@@H]2c3cccc4[nH]cc(c34)C[C@H]21 | 2.18% (inactive)
19 | CC(O)CC(C)O (stereo not given) | -1.26% (inactive)
20 | CCCCCCCCCCOC(C)=O | 0.785% (inactive)

Row | SMILES | viability change, negative = cytotoxic
21 | Fc1ccccc1 | 0.804% [at 81.1 µM] (inactive)
22 | O=C(O)CCCCCC(=O)O | -2.97% [at 81.1 µM] (inactive)
23 | O=C1OCCO1 | 14.9% [at 81.1 µM] (inactive)
24 | Cc1c(N)cccc1Cl | -1.56% (inactive)
25 | O=C(CCCl)NCCc1ccccc1 | -0.724% (inactive)
26 | C=C(C)[C@@H]1CC=C(C)CC1 | -12.5% (inactive)
27 | O=C(NCN1CCOCC1)c1cnccn1 | 16.3% (inactive)
28 | CC(=O)OCC(=O)Nc1cc(C#N)cc(NC(=O)COC(C)=O)c1Cl | -3.33% (inactive)
29 | C=Cc1ccc(C(C)(C)C)cc1 | 2.89% (inactive)
30 | CCCCOC(=O)[C@H](C)O | -7.25% (inactive)
31 | C=CC(=O)OCC1CCCO1 (stereo not given) | -0.198% (inactive)
32 | C=CCCCC | 21.2% [at 81.1 µM] (inactive)
33 | CC1OCCC1=O (stereo not given) | -0.516% (inactive)
34 | Cc1c(Cl)cccc1Cl | -9.55% (inactive)
35 | Nc1nnnn1-c1ccccc1 | -2.1% (inactive)
36 | O=C(Cl)c1ccccc1[N+](=O)[O-] | -1.31% [at 81.1 µM] (inactive)
37 | O=C(O)[C@H](O)c1ccccc1 | -1.27% (inactive)
38 | CC1=NN(c2ccc(S(=O)(=O)O)cc2)C(=O)C1 | 8.67% (inactive)
39 | CCn1cc(C(=O)O)c(=O)c2cnc(N3CCCC3)nc21 | -3.43% [at 13.2 µM] (inactive)
40 | [O]=[Mo](=[O])=[O] | -6.87% [at 29.1 µM] (inactive)
